# Assay outcomes (PubChem BioAssay)
# CF NFkB block – inhibitors of cystic fibrosis induced NF-kB; AID 588850; KKLEB NF-kB-GFP reporter, PAF-induced, GFP fluorescence overnight; actives 0.86% (n = 360,000); inhibition, % at 5 µM;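 active = at least 50% inhibition at 5 µM, scaled per plate between neutral and stimulator controls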;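 note: PAF is a Pseudomonas aeruginosa culture filtrate used as stimulus; plate controls were PAF-stimulated DMSO wells for no effect and unstimulated DMSO wells for full effect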
# ABHD5-PLIN5 inh – blocks binding of human ABHD5 to perilipin-5; actives 0.78% (n = 360,000); Split G. princeps luciferase complementation, luminescence, 4 h; AID 602281; inhibition, % at 4 µM;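 active = inhibition above the mean inhibition across every tested compound plus 3 SD, cut at about 22% in these data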;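 note: 0% = DMSO only wells and the 100% control is not disclosed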
# KKLEB cytotox – CF airway cell cytotoxicity counter-screen; KKLEB CF airway cells viability, ATPlite luminescence, overnight; hits give low values; cells stimulated with P. aeruginosa culture filtrate; activity change (cytotoxicity), % at 5 µM; actives 0.36% (n = 360,000);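 active = corrected activity change at or below -50% at 5 µM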
# Mdm2 MdmX PPI – inhibitors of human Mdm2/MdmX interaction; O15151+Q00987; inhibition, % at 8 µM; SaOS-2 split-luciferase Mdm2/MdmX complementation, luminescence; actives 3% (n = 330,000);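 active = inhibition of at least 50% at 8 µM in the primary screen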
# HIF-2a block – HIF-2a inhibition. inhibition, % at 18.8 µM. actives 0.72% (n = 360,000). 786-0 RCC cells HIF-2a reporter, luciferase luminescence, overnight;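 active = inhibition of the luminescence signal of 40% or more relative to plate controls, in a single-dose primary screen at 18.75 µM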
# Peg3 promoter – reduces Peg3 promoter-driven luciferase expression in HeLa | HeLa PEG-Prom luciferase reporter, luminescence, overnight | inhibition, % at 20 µM | actives 1.7% (n = 360,000);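 active = inhibition of at least 50% at 20 µM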
# ABHD5-PLIN5 conf – ABHD5-PLIN5 interaction inhibition, confirmed; shares compounds with ABHD5-PLIN5 inh; AID 651612; actives 67% (n = 2,200); biochemical ABHD5-PLIN5 interaction, luminescence; inhibition, % at 4 µM; in the data active = inhibition above about 23%;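 note: 0% = DMSO vehicle wells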
# HNF4 counter – HNF4 split-luciferase signal hit, counter-screen | shares compounds with ABHD5-PLIN5 inh | HNF4 dimerization, luminescence, biochemical | inhibition, % at 4 µM | actives 77% (n = 2,200) | AID 651674;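 active = mean inhibition across replicate wells exceeding the computed hit threshold, cut at about 13% in these data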;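 note: light from luciferase halves that rejoin when HNF4 fusion proteins dimerize; 0% = DMSO only wells and the 100% control is not given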
# Target sequence (P41235 whole entry, looked up, the tested form may be a part): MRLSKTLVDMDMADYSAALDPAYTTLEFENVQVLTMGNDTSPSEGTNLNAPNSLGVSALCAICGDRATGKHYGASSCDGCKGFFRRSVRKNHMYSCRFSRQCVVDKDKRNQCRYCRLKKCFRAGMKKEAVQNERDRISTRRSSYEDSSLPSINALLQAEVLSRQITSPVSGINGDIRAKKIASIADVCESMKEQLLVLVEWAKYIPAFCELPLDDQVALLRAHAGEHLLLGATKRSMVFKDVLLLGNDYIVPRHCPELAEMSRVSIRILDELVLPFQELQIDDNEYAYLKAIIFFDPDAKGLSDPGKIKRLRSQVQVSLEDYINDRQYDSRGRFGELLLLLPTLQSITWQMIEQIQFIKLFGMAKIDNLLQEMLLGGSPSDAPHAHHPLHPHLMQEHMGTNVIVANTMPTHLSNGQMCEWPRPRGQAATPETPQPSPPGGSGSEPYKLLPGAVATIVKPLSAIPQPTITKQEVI
# * = called active by the depositor; x = no result shown. A selection: hits, their analogues and other compounds. The true share with any hit is near 4.6%.
SMILES,CF NFkB block,ABHD5-PLIN5 inh,KKLEB cytotox,Mdm2 MdmX PPI,HIF-2a block,Peg3 promoter,ABHD5-PLIN5 conf,HNF4 counter
CCOC(=O)c1c(-c2ccc(C)o2)csc1NC(=O)COC(=O)c1cccs1,13,27*,-4,-6,14,-4,10,28*
CC[C@]12c3[nH]c4ccccc4c3CCN1C(=O)C(CC(=O)NCCCOC)C[C@@H]2C(=O)N1CCN(C(=O)c2ccco2)CC1 (stereo partly drawn),9,-10,-1,-41,3,10,x,x
NS(=O)(=O)c1ccc2c(c1)C(=NO)c1cc(S(N)(=O)=O)ccc1-2,9,4,-2,-4,22,6,x,x
COc1ccc(NC(=S)N2CCN(Cc3ccco3)CC2)c(OC)c1,-1,23*,-9,-14,-12,-6,3,14*
O=C(O)CC(O)(CC(=O)O)C(=O)O,11,23*,3,0,18,1,80*,23*
CCCCCc1cc(=O)oc2c(C(CCN3CCN(c4ccccc4)CC3)c3ccc(N(C)C)cc3)c(OC)cc(OC)c12 (stereo not drawn),27,-6,-3,32,7,2,x,x
O=C1/C(=C/c2ccc(O)cc2)COc2ccccc21,-1,25*,-1,25,-31,-95,50*,60*
O=C1/C(=C\c2ccco2)NC(=S)N1c1ccccc1,-22,25*,12,-28,2,-10,30*,44*
COc1ccc(C[C@@H]2OC3(C=CC(=O)C=C3)O[C@H]2Cc2ccc(OC)cc2)cc1,85*,100*,-78*,x,87*,103*,104*,108*
O=C1C=CC2(C=C1)O[C@H](Cc1ccccc1)[C@@H](Cc1ccccc1)O2,96*,98*,-98*,x,92*,108*,103*,109*
CN(CC(=O)Nc1ccccc1Cl)C(=O)COC(=O)CCN1C(=O)C2CC=CCC2C1=O (stereo not drawn),2,-1,19,-11,14,11,x,x
C=CCc1cc(/C=C/c2nc(O)c([N+](=O)[O-])c(=O)[nH]2)cc(OC)c1O,0,27*,8,8,25,2,42*,32*
Cc1cc(C)nc(Nc2cccc(Cl)c2)n1,9,0,-10,-12,-50,-48,x,x
O=C1C=C(N2CCOCC2)CCC1,-3,27*,-4,1,-6,5,4,4
Clc1ccccc1CSc1nnc(-c2cccnc2)n1Cc1ccco1,0,31*,-7,-45,16,5,9,12*
Cc1ccc(C)c(S(=O)(=O)N2CCN(Cc3cc4c(cc3O)OCO4)CC2)c1,1,25*,12,-3,15,-1,35*,65*
COc1ccc(N2CCN(C(=O)c3ccc4c(c3)[nH]c(=S)n3c5ccccc5nc43)CC2)cc1,x,x,x,-18,x,x,x,x
COc1ccc(-c2c(-c3cc(OC)cc(OC)c3)sc3ccc(OC)cc23)cc1,-2,-8,6,2,11,-5,x,x
CCN(C(=O)CN1C(=O)S/C(=C\c2cccc(Cl)c2)C1=O)C1CCS(=O)(=O)C1 (stereo not drawn),6,3,-14,18,21,14,x,x
C=CCOC(=O)C(=O)/C=C/c1ccc2c(c1)Cc1ccccc1-2,-7,35*,-1,13,-19,-38,77*,71*
Cc1cccc2sc(N(CCCN(C)C)C(=O)c3sc4ccccc4c3Cl)nc12,2,19,-15,18,10,-22,x,x
N#Cc1ncc(Cc2ccccc2)nc1C#N,-14,30*,12,47,28,30,46*,21*
N#Cc1ccc(CN2CCN(C(=O)c3ccc(S(=O)(=O)NCc4ccco4)cc3)CC2)cc1,3,-4,4,-8,7,19,x,x
CCOc1ccccc1CN1CCN(Cc2[nH]c3ccccc3c2C)CC1CCO (stereo not drawn),2,27*,-11,10,20,-12,7,-1
O=C(/C=C/c1cccc([N+](=O)[O-])c1)c1ccco1,3,71*,-6,31,7,7,97*,97*
O=C(Nc1cccc(OCC(=O)N2CCOCC2)c1)c1cccc([N+](=O)[O-])c1,-16,1,3,12,3,12,x,x
